Experimental findings from PMC11006913 are described below.

This assay concerns the target PITX2 (Homo sapiens, UniProt Q99697 72-157). Put plainly: PBM; 200 nM protein, PBS. The settings on record: dsDNA, one strand shown.
With CAACCATC, the binding signal was 8.24 upbm affinity estimate (log intensity, higher = more binding, comparable within an allelic series). CGAGCGTC: the binding signal was 7.93 upbm affinity estimate (log intensity, higher = more binding, comparable within an allelic series). The result for GGATCCTA reads 9.17 upbm affinity estimate (log intensity, higher = more binding, comparable within an allelic series); that for GAGTGCGC, 7.98 upbm affinity estimate (log intensity, higher = more binding, comparable within an allelic series); that for AACGAGGC, 7.79 upbm affinity estimate (log intensity, higher = more binding, comparable within an allelic series). The result for AGCGATGC reads 7.81 upbm affinity estimate (log intensity, higher = more binding, comparable within an allelic series).

In the case of CCTGCTTA, the binding signal is 10.3 upbm affinity estimate (log intensity, higher = more binding, comparable within an allelic series). As for ATCTAATG, the figure is 9.77 upbm affinity estimate (log intensity, higher = more binding, comparable within an allelic series). Consider AGGGCTTA, for which the binding signal was 12.3 upbm affinity estimate (log intensity, higher = more binding, comparable within an allelic series). Consider ACGTCTCC, for which the binding signal was 7.95 upbm affinity estimate (log intensity, higher = more binding, comparable within an allelic series). Turning to TATGATCA, the binding signal is 9.32 upbm affinity estimate (log intensity, higher = more binding, comparable within an allelic series).

GGTCTTTA: the binding signal is 9.73 upbm affinity estimate (log intensity, higher = more binding, comparable within an allelic series). For GCCTCACC, the binding signal is 8.04 upbm affinity estimate (log intensity, higher = more binding, comparable within an allelic series). Take GCAGTCGC: the binding signal is 7.82 upbm affinity estimate (log intensity, higher = more binding, comparable within an allelic series). With CCTACCAG, the binding signal is 8.01 upbm affinity estimate (log intensity, higher = more binding, comparable within an allelic series). As to CGGGCACA, the binding signal is 8 upbm affinity estimate (log intensity, higher = more binding, comparable within an allelic series).

For GCGCTGCA, the binding signal is 8.03 upbm affinity estimate (log intensity, higher = more binding, comparable within an allelic series). Regarding GGAGAGAC, the binding signal is 8.03 upbm affinity estimate (log intensity, higher = more binding, comparable within an allelic series). Turning to GAACACGA, the binding signal was 8.02 upbm affinity estimate (log intensity, higher = more binding, comparable within an allelic series). For CTGAGATA, the binding signal was 9.22 upbm affinity estimate (log intensity, higher = more binding, comparable within an allelic series). GGCTTAAA: the binding signal was 12.3 upbm affinity estimate (log intensity, higher = more binding, comparable within an allelic series). The result for ATTACAGA reads 9.82 upbm affinity estimate (log intensity, higher = more binding, comparable within an allelic series); that for ACAGATCT, 9.05 upbm affinity estimate (log intensity, higher = more binding, comparable within an allelic series). With TGGTCGAA, the binding signal was 7.84 upbm affinity estimate (log intensity, higher = more binding, comparable within an allelic series). In the case of GGAGGAAC, the binding signal was 8.06 upbm affinity estimate (log intensity, higher = more binding, comparable within an allelic series). Take ACTCTCGG: the binding signal was 8.08 upbm affinity estimate (log intensity, higher = more binding, comparable within an allelic series). Regarding ATATAAAG, the binding signal is 9.37 upbm affinity estimate (log intensity, higher = more binding, comparable within an allelic series). As for CTGTCGAC, the figure is 7.99 upbm affinity estimate (log intensity, higher = more binding, comparable within an allelic series); as for ACTGGTGC, 7.7 upbm affinity estimate (log intensity, higher = more binding, comparable within an allelic series). TGACGCAA: the binding signal is 8.04 upbm affinity estimate (log intensity, higher = more binding, comparable within an allelic series).

For ACAATCCC, the binding signal is 10.3 upbm affinity estimate (log intensity, higher = more binding, comparable within an allelic series). With ATGAGCCC, the binding signal was 9.64 upbm affinity estimate (log intensity, higher = more binding, comparable within an allelic series). Consider CTATCGCC, for which the binding signal was 8.13 upbm affinity estimate (log intensity, higher = more binding, comparable within an allelic series). AAGCCCTA: the binding signal is 10.4 upbm affinity estimate (log intensity, higher = more binding, comparable within an allelic series). On to ATTATCAC, for which the binding signal was 10.2 upbm affinity estimate (log intensity, higher = more binding, comparable within an allelic series). ACGTTCTG: the binding signal is 8.19 upbm affinity estimate (log intensity, higher = more binding, comparable within an allelic series).

GTCCACTA: the binding signal is 7.94 upbm affinity estimate (log intensity, higher = more binding, comparable within an allelic series).

As to TCTTGGCA, the binding signal was 7.96 upbm affinity estimate (log intensity, higher = more binding, comparable within an allelic series). The result for TAGATTAA reads 12.4 upbm affinity estimate (log intensity, higher = more binding, comparable within an allelic series); that for CCTCAACG, 7.97 upbm affinity estimate (log intensity, higher = more binding, comparable within an allelic series).
